Assay outcomes as filed in PubChem BioAssay.
Sampled rows, rich in hits. Any-hit rate of the full collection: about 7.2%.
Efflux pump mplx – inhibitors of Candida antifungal efflux pumps expressed in yeast | 330,000 tested, 0.44% active | inhibition, % at 10 µM | S. cerevisiae Candida pump triplex, Nile Red efflux;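 active = plate passing quality check with inhibition over a set limit, or well fluorescence over plate mean plus 4 SD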;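 note: Nile Red retained in pooled yeast measured as flow cytometry median fluorescence; 0% = buffer negative control and 100% = Enniatin B positive control; higher means more Nile Red kept so more efflux inhibition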
AHR activator – human AHR activation. P35869. AID 2796. activation, % at 5 µM. 320,000 tested, 2.5% active. AHR-responsive luciferase reporter cells, luminescence; in the data active = activation above about 47%;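 note: 0% = vehicle wells and 100% = reference agonist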
ALR H2O2 inh – inhibitors of human sulfhydryl oxidase ALR. purified ALR, DTT oxidation, H2O2 HRP-luminol luminescence. inhibition, % (test concentration not listed). 290,000 tested, 3.8% active;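 active = mean replicate inhibition above about 79%, with every replicate also reaching it, limit read from the data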
SUMO Mot1 rescue – SUMOylation pathway inhibition by Mot1-301 growth rescue | S. cerevisiae Mot1-301 growth rescue, ATP luminescence, 38.5C; percent above DMSO median, 100 means doubled | growth rescue, % at 18.8 µM | 320,000 tested, 1% active | AID 2716;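 active = every valid replicate shows activation above 250% relative to neutral control wells; inactive = the rest, any valid replicate at or below 250%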;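 note: OY570 slx delta 5 strain wells were the positive control but not used for scaling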
VLA-4 inh – inhibition in a human VLA-4 binding assay | P13612 | VLA-4 expressing cells, ligand binding flow cytometry | inhibition, % (about 7 µM as worked out from the volumes in the protocol) | 330,000 tested, 0.2% active | AID 2557; in the data active = inhibition above about 50%
A1 inh – inhibitors of the anti-apoptotic protein A1, read as caspase activation; caspase activation, % (no concentration beside the values); 330,000 tested, 0.066% active; MEF A1-2A-BIM cells, Caspase-Glo 3/7 luminescence, 3 h; percent of clofoctol response, vehicle zero;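 active = over half of replicate activation scores above 10%, or exactly half above 10 with the replicate mean above 10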
Mot1 SUMO dose – yeast SUMO pathway inhibition in dose response | shares compounds with SUMO Mot1 rescue | S. cerevisiae Mot1-301 galactose growth, ATP luminescence, 24 h; -100 = growth of slx-deleted rescue strain | growth activity, percent, % at 42 µM | 2,300 tested, under 10 active;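 active = Signal drops as the depositor expects, and the fitted half-maximal dose is no more than ten times the top valid tested dose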;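 note: more negative values mean stronger growth rescue toward the control strain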
The depositor's hits bear a star; ? = inconclusive; / = no result shown; + = active, no number.

SMILES | Efflux pump mplx | AHR activator | ALR H2O2 inh | SUMO Mot1 rescue | VLA-4 inh | A1 inh | Mot1 SUMO dose
COc1ccc2[nH]cc(CCNS(=O)(=O)c3ccc(C)cc3)c2c1 | 0 | 8 | 40 | 484* | -1 | -1 | 0
CC1(C)c2[nH]c3ccccc3c2C[C@H]2C(=O)N(Cc3cccc(F)c3)C(=O)N21 | 0 | 4 | -4 | 448* | -8 | 1 | -1
COc1ccc(CNS(=O)(=O)c2ccc3c(c2)CCN3C(=O)C2CCC2)cc1 | 0 | -2 | -1 | 412* | 4 | 0 | 0
Cc1ccc(C(C(=O)Nc2ccc3c(c2)OCO3)N(C)C(=O)Cc2c[nH]c3ccccc23)cc1 (stereo not given) | 0 | 14 | -27 | 756* | 8 | 0 | 0
O=C(CSc1nnc(COc2ccccc2Cl)o1)NC(=O)NC1CCCC1 | 0 | -4 | -18 | 392* | -2 | 0 | 0
Cc1ccccc1NC(=O)c1ccccc1NC(=O)c1ccco1 | 0 | 26 | -2 | 402* | -2 | -1 | 1
O=[N+]([O-])c1cccnc1S(=O)(=O)c1ccccc1 | 0 | 5 | 6 | 102 | -6 | ? | /
COC(=O)CC1C(=O)NCCN1C(=O)c1ccccc1 (stereo not given) | 0 | 2 | 6 | 6 | 9 | -1 | /
Cc1ccc(S(=O)(=O)N2c3ccccc3NC(=O)CC2C)cc1 (stereo not given) | 0 | 0 | -7 | -4 | 4 | 0 | /
COc1cc(C(=O)Nc2ccc3c(c2)OCCO3)ccc1-n1cnnn1 | 0 | 5 | -37 | + | -2 | 0 | 0
O=C(CSc1nc2ccccc2c(=O)[nH]1)Nc1ccc(C(=O)O)cc1 | 0 | -1 | / | 6 | 1 | 0 | /
C=CCNC(=O)c1onc(CSc2ccccc2)c1C(=O)O | / | 0 | 9 | -2 | / | -2 | /
S=C(Nc1ccccc1)Nc1cccc(Br)c1 | 0 | 0 | -1 | -9 | 0 | 0 | /
CN(Cc1ccccc1)c1ccc(S(=O)(=O)N2CCC(C(=O)O)CC2)cc1[N+](=O)[O-] | 0 | 3 | -4 | 550* | 9 | 2 | 0
O=C(NCc1cccnc1)c1cnc2n(c1=O)CCS2 | 0 | 13 | -23 | -14 | -51 | 1 | /
CCCc1ccc(S(=O)(=O)NCCc2ccncc2)cc1 | 0 | 19 | -1 | 541* | 0 | 0 | 0
O=C(NCC1CCCO1)c1cccc(S(=O)(=O)N2CCOCC2)c1 (stereo not given) | 0 | 1 | 0 | 1 | 7 | 0 | /
CC1(C)C2CCC1(C)C1(C2)NC(=O)c2ccccc2O1 (stereo not given) | 1 | 0 | / | / | 9 | -1 | /
CC(C)c1ccc(NC(=O)COc2nnc(-c3cccs3)c(-c3cccs3)n2)cc1 | 0 | 2 | -3 | 810* | 2 | 1 | 0
COc1ccc(OC)c(N(CC(=O)N2CCCC2)S(=O)(=O)c2ccccc2)c1 | 1 | -1 | 2 | 469* | 4 | 0 | 1
O=C(CCN1C(=O)/C(=C/c2ccc(F)cc2)SC1=S)NNC(=O)c1ccncc1 | 0 | 6 | 1 | -6 | 24 | 0 | /
Oc1c(Br)cc(Br)cc1C=Nc1cccnc1 | -2 | 1 | / | 481* | 8 | -1 | -1
Cc1ccc(N2CN(CCc3ccccc3)CNC2=S)cc1 | 0 | 4 | -10 | 419* | 13 | -1 | 1
Cc1ccccc1C(=O)NN(C)c1nc2ccccc2nc1C(F)(F)F | 0 | 1 | -2 | + | 13 | 0 | 1
Fc1cccc(F)c1-c1nc(-c2ccncc2)no1 | 0 | 39 | -1 | 952* | 5 | -3 | 0
CC(=O)Nc1cccc(NC(=O)CCc2ccccc2)c1 | 0 | 9 | -2 | -10 | 7 | 1 | /
CCOC(=O)N1CCN(CC(O)COc2c(C)cc(C)cc2C)CC1 (stereo not given) | 0 | 0 | 2 | 250 | -1 | -1 | /
